Experimental data as given in PubChem BioAssay AID1777 (Sanford-Burnham Center for Chemical Genomics, 2009).
Screen size: about 280,000 compounds; about 50 (0.02%) were called active. Cut-off read from the data, not from the text of the source: active = activation above about 50% (passing the limit was not always enough); inactive = the rest. The list comes from a sample in which actives are over-represented; it also holds similar structures and randomly drawn compounds. Measured potencies and affinities stand elsewhere.

Biological target: Kappa-type opioid receptor (Homo sapiens) (UniProt P41145)
Sequence (P41145 whole entry, looked up): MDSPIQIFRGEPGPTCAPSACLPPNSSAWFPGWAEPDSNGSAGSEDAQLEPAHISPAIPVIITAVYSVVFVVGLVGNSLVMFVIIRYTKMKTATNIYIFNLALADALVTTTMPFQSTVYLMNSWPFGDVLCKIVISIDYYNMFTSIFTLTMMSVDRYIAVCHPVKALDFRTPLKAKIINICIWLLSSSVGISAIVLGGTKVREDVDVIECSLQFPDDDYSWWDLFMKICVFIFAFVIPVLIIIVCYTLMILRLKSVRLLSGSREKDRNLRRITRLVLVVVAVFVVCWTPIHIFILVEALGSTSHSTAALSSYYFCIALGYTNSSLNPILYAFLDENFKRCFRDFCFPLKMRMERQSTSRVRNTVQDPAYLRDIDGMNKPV
Assay: kappa opioid receptor activators – cell-based, luminescence, uHTS, primary screen (AID 1777)
Conditions: KOR beta-arrestin recruitment, at 10 µM, active compounds read high

activation, inactive:
O=C(CCCCCBr)N1CCC(CC2CC(c3ccc(Cl)cc3)=NO2)(C(=O)NCC2CCCCC2)CC1 (centres undefined) -0.1%, O=C(NC1CCCCC1)c1ccc(S(=O)(=O)N2CCOCC2)cc1 2%, O=C(c1ccc(=O)[nH]c1)N(Cc1ccco1)C1(C(=O)NC2CCCC2)CCCCC1 6%, COc1ccc([N+](=O)[O-])cc1NC(=O)COC(=O)c1ccccc1C(=O)c1ccccc1 -5.5%, CCC(C)(C(=O)NC1CCCCC1)N(C)C(=O)c1ccccn1 (centres undefined) 1.2%, Cc1ccc(C(C)NC(=O)c2cc(C)oc2C)cc1 (centres undefined) 8.6%, C=C(C)CSc1nnc2n(Cc3ccccc3)c(=O)c3c4c(sc3n12)CCC4 -1.4%, Clc1ccccc1CSc1nnc(-c2ccccn2)n1Cc1ccco1 31.6%, CCOc1ccc(N2C(=O)Nc3ccc(Br)cc3C2(O)C(=O)NCCN(C)C)cc1 (centres undefined) -0.1%, CN(C)CC(C)(C)CNC(=O)C1CCN(CCCc2ccccc2)CC1 -5.3%, CCOc1ccccc1NC(=O)CCn1cccc1 -0.4%, CN(c1ccccc1C(=O)Nc1ccc(CC#N)cc1)S(=O)(=O)c1ccccc1 2.4%, O=C(Cc1cccs1)N(Cc1cccs1)C1(C(=O)NC2CCCCC2)CCCCC1 -1.5%, Cc1c(Cl)cccc1N1C(=O)C2ON(c3ccccc3)C(c3cccnc3)C2C1=O (centres undefined) 0.9%, COc1ccc(S(=O)(=O)Nc2ccccc2C(=O)Nc2nc(-c3ccc(F)cc3)cs2)cc1OC 15.1%, Clc1ccc(CSc2nnc(-c3cccnc3)n2Cc2ccco2)c(Cl)c1 -2.8%, Cc1ccccc1NC(=S)N(Cc1cccs1)C1CCCC1 4.8%, O=C(c1ccc(=O)[nH]c1)N(Cc1ccco1)C1(C(=O)NC2CCCCC2)CCCCC1 -2.7%, Cc1cc(N/C(=N/S(=O)(=O)c2cc(F)ccc2F)c2ccccc2)n(-c2ccccc2)n1 -1.3%, COc1ccc2nc(NC(=O)CCNS(=O)(=O)c3ccc4c(c3)oc(=O)n4C)sc2c1 -3.3%, COc1ccc(CCN2C(=O)CSC2=Nc2ccc(C)cc2C)cc1OC 9.8%, CCOc1ccccc1NC(=O)CN(C)S(=O)(=O)c1ccc2[nH]c(=O)oc2c1 -1.5%, CCC1(c2ccc(F)cc2)NC(=O)N(CC(=O)Nc2ccccc2Cl)C1=O (centres undefined) -0.1%, CCc1ccccc1NC(=O)c1cccc(N2C(=O)C3C4CCC(C4)C3C2=O)c1 (centres undefined) 3.3%, CC(=O)Nc1ccc(NC(=O)C(C)Sc2n[nH]c(=O)n2Cc2ccccc2)cc1 (centres undefined) -2.2%, CC(=O)NCC(=O)N(Cc1ccco1)C1(C(=O)NC2CCCCC2)CCCCC1 3.8%, Cc1cc(C)n(CCNC(=O)c2cc(COc3ccc4ncccc4c3)on2)n1 0.2%, CC(=O)c1sc(N/N=C\c2ccc(Br)cc2)nc1C 3.5%, CC(C)(C)c1cc(C(=O)NC2CC2)n(Cc2ccc(F)cc2)n1 -4.7%, COc1cc([N+](=O)[O-])ccc1NC(=O)Nc1ccc(C(=O)N2CCCC2)cc1 -5.9%, CCCOC(=O)NC1C(NC(=O)OCCC)N(C)C(=O)N1C (centres undefined) -2.1%, CCN(CC)CCNc1nc(C(F)(F)F)nc2c1nnn2Cc1ccccc1 -3.1%, CC(=O)N1CCN(c2ccc(NC(=O)c3cc(Cl)ccc3Cl)cc2)CC1 -3.7%, Cc1ccc2nc(C)c(C(=O)N/N=C/c3ccc(N4CCOCC4)cc3)cc2c1 3%, O=C(CSc1nnc(-c2ccccn2)n1Cc1ccco1)c1ccccc1 15.7%, CN=C1SC(CC(=O)Nc2ccccc2F)C(=O)N1/N=C/c1ccc(O)c(OC)c1 (centres undefined) 14.6%, CCCN(Cc1cc2ccc(C)cc2[nH]c1=O)C(=O)c1ccccn1 46.4%, COc1ccc(C[C@H]2CN3C(=NC[C@H]3C)N2CCNC(=O)c2ccc(C)c(Br)c2)cc1 12.5%, Cc1cc(C)n(-c2cccc(CN3CCC(CO)(Cc4ccccc4)CC3)c2)n1 -3.3%, COc1ccc2cc(CN(CC3COCCO3)S(=O)(=O)c3c(C)cc(C)cc3C)c(=O)[nH]c2c1 (centres undefined) -0.5%, CCCNC(=O)NC(=O)CSc1nnc(-c2ccncc2)n1CC -1.1%, CC1(C)Cc2c(cnn2-c2cccc(F)c2)C(NC(=O)c2csnn2)C1 (centres undefined) 5.1%, Cc1ccc2[nH]c(=O)c(CN(C)C(=O)c3ccccn3)cc2c1 -3.6%, C=CCn1c(-c2cccs2)nc2nc3ccccc3nc21 -4.6%, COC(=O)CSc1nnc(-c2ccccn2)n1Cc1ccco1 -0.5%, Cc1cc(Nc2ccc(Cl)cc2)n2ncnc2n1 -0.8%, CC(=O)N1CCC(C(=O)NC2CC(C)(C)Cc3c2cnn3-c2ccc(F)cc2)CC1 (centres undefined) -2.2%, CC(=O)Nc1ccc(NC(=O)c2ccc(COc3ccc4c(C)cc(=O)oc4c3)cc2)cc1 0.2%, N#C/C(=C\c1ccc(-c2ccccc2Cl)o1)C(=O)Nc1nc2ccccc2s1 -1.8%, COc1ccc(OC)c2[nH]c(=O)c(CCNC(=S)NC(C)(C)C)cc12 -9%, NC(=O)CSc1nnc(-c2ccccn2)n1Cc1ccco1 2.2%, CS(=O)(=O)c1ccc(NCC2CCCO2)c([N+](=O)[O-])c1 (centres undefined) -3.6%, O=C(c1ccc([N+](=O)[O-])cc1)N(Cc1ccc(Cl)cc1Cl)N1C(=O)CCCC1=O -0.8%, CC(C)N1CCc2c(sc(NC(=O)c3ccc4ccccc4c3)c2C(N)=O)C1 -0.3%, CCC(C)(C(=O)NC1CCCC1)N(Cc1cccs1)C(=O)Cc1cccs1 (centres undefined) -0.9%, Cc1ccc2cc(CN(Cc3ccc4c(c3)OCO4)Cc3nnnn3Cc3ccco3)c(=O)[nH]c2c1 26.7%, Cn1c(=O)c2c(nc(Oc3ccc4c(c3)OCO4)n2Cc2ccc(Br)cc2)n(C)c1=O 9.8%

activation, active:
CCOc1ccc(-n2nnc3c(=O)n(CC(=O)c4ccccc4)cnc32)cc1 52.9%, COc1ccc(C(=O)CSc2nnc(-c3ccc(S(=O)(=O)N4CCOCC4)cc3)o2)cc1 50.2%
